# Most compounds without a hit are left out; they make up all but 3% or so of the library.
# MITF TRPM1 HTS: activators of MITF-driven TRPM1 promoter reporter, primary screen, cell-based, SK-MEL-5, luciferase, single point; SK-MEL-5 TRPM1-promoter luciferase, 24 h; % of positive control, neutral wells = 0; activation, % at 12.5 µM; 0.75% of 300,000 active; AID 588334, 2011;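 active = mean activation of at least 80% with every replicate also reaching 80%; inconclusive = mean reaches 80% but some replicate falls short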
# LGR2 inh: inhibitors of bursicon-induced LGR2 CRE-luciferase signal, primary screen, cell-based, HEK293, CRE-luciferase reporter, bursicon stimulation | Drosophila bursicon receptor LGR2 (rickets) | bursicon-stimulated, 4 h | inhibition, % at 9.99 µM | 0.35% of 380,000 active;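 active = drop in luminescence signal, shown as inhibition above about 50% in the replicate tests, limit read from the data, passing the limit was not always enough; inconclusive = probably only some replicates passing the limit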;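 note: agonist challenge used bursicon conditioned medium at about half maximal strength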
# LMP1 NFkB inh: EBV LMP1-driven NF-kappaB luciferase reporter inhibitors, primary screen, cell-based, luminescence, single point | LMP1-induced NF-kappaB luciferase reporter cells | inhibition, % at 12.5 µM | 0.69% of 350,000 active; in the data active = inhibition above about 41%; inconclusive = no clear call, values can overlap the other calls
# TRPM1 prom inh: inhibitors of MITF-dependent TRPM1 promoter reporter, primary screen, cell-based, SK-MEL-5, single point, luciferase | SK-MEL-5 TRPM1 promoter luciferase, 24 h | inhibition, % at 12.5 µM | 0.83% of 330,000 active;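 active = mean inhibition across replicates of 60% or more, whatever share of single replicates reaches that level; inconclusive = some that reach 60%, reason not given; inactive = mean inhibition across replicates below 60%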
# TWEAK Fn14 block: inhibitors of TWEAK-Fn14 signaling, primary screen, luciferase reporter cells, uHTS. TWEAK-stimulated Fn14 reporter cells, luciferase luminescence, 8 h. inhibition, % at 10 µM. 2% of 360,000 active; in the data active = inhibition above about 50%
# TROY signal inh: inhibitors of TROY-driven NF-kB signaling, primary screen, Q293 LMP1-TROYcd cells, NF-kB luciferase, uHTS | Q293 LMP1-TROYcd NF-kB luciferase reporter, 4 h | inhibition, % at 10 µM | 0.98% of 360,000 active;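 active = compounds whose plate-normalised and pattern-corrected inhibition of the luciferase reporter signal at the single screening dose is 50% or more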
# Hits are given with their value; n = inactive; u = inconclusive; x = no result given; ! = a repeat was not active.
SMILES,MITF TRPM1 HTS,LGR2 inh,LMP1 NFkB inh,TRPM1 prom inh,TWEAK Fn14 block,TROY signal inh
O=C(N/N=C/c1coc2ccc(Cl)cc2c1=O)c1ccc(O)cc1,n,n,n,n,70,n
COc1ccc(-c2[nH]ncc2CNC(C)c2cn(C)nc2C)c(F)c1 (stereo unspecified),n,n,n,n,65,n
Cc1cc(C(=O)Nc2cccc3c2O[C@@H](CN(C)Cc2ccc(C(F)(F)F)cc2)[C@H](C)CN([C@@H](C)CO)C3=O)n(C)n1,x,n,x,x,x,x
CC1=CC(C)(C)Nc2ccc(OC(=O)CCN3C(=O)c4ccccc4C3=O)cc21,n,x,n,n,96,n
N#Cc1c(N)n(C2CCCCC2)c2nc3ccccc3nc12,n,n,n,n,n,72
CSc1ccc2c(c1)C(N1CCN(C)CC1)Cc1ccccc1S2 (stereo unspecified),n,n,89!,n,n,n
O=C(Nc1ccccn1)c1ccc(NC(=O)c2ccco2)cc1,86,x,n,n,n,n
O=C(Nn1c(SCc2cccc([N+](=O)[O-])c2)nc2ccccc2c1=O)c1ccccc1,n,n,n,n,n,n
COc1cccc(-c2nc(-c3ccccn3)no2)c1OC,84,x,n,n,n,n
O=C(OCc1cnc(Cl)s1)c1ccccc1Cl,x,x,n,n,n,n
Cc1noc(C)c1S(=O)(=O)N(C)C[C@H]1OCCCC[C@H](C)Oc2ccc(NC(=O)Cc3ccccc3)cc2C(=O)N([C@@H](C)CO)C[C@H]1C,x,n,x,x,x,x
CN(C)C(=O)c1cccc(-c2ccc3c(c2)[C@H]2[C@H](CCN2C(=O)c2ccc4c(c2)OCO4)[C@@H](CO)N3)c1,x,n,x,x,x,x
O=S(=O)(c1ccc(Br)cc1)c1cnc2ccccc2n1,n,n,n,n,54.6,n
CCCN(C)C[C@H]1Oc2ncc(-c3cccc(C(=O)N(C)C)c3)cc2C(=O)N([C@@H](C)CO)C[C@H]1C,x,n,x,x,x,x
CC(C)(C=O)C1=CC(=O)c2ccccc2C1=O,n,n,n,n,63,70
COc1ccc(NC(=O)Nc2ccc3c(c2)C(=O)N([C@H](C)CO)C[C@@H](C)[C@@H](CN(C)CC2CCCCC2)O3)cc1,x,n,x,x,x,x
C[C@H](CO)N1C[C@H](C)[C@H](CN(C)C(=O)NC2CCCCC2)OCCCC[C@H](C)Oc2ccc(NS(=O)(=O)c3ccccc3)cc2C1=O,x,n,x,x,x,x
Cc1cccc(NC(=O)NCC2CCN(c3ccc(S(=O)(=O)N4CCOCC4)cc3)CC2)c1,n,n,n,n,n,54
CCOC(=O)c1c(C)[nH]c(C(=O)NNC(=O)c2ccccc2F)c1C,n,n,n,n,n,n
Cc1cc(-c2ccccc2)n2ncc(-c3ccccc3)c2n1,n,60,n,n,89,74
O=C(c1ccc([N+](=O)[O-])o1)N1CCN(c2nc3c(F)cc(F)cc3s2)CC1,n,n,n,79,n,n
COc1ccc(S(=O)(=O)N(Cc2ccccc2)c2ccccc2C(=O)O)cc1,n,n,n,n,n,n
COc1ccc(S(=O)(=O)N(C)C[C@H]2OCCCC[C@H](C)Oc3ccc(NS(=O)(=O)c4cccs4)cc3C(=O)N([C@@H](C)CO)C[C@H]2C)cc1,x,n,x,x,x,x
O=C(CN1C(=O)c2ccccc2C1=O)Nc1ccc(-c2nc3ccccc3o2)cc1,n,x,n,n,72.1,x
COc1ccc(CN2[C@@H]3CN(C(=O)c4ccccc4)c4ccccc4[C@@H]3[C@@H]2CO)cc1,x,n,x,x,x,x
SMILES,MITF TRPM1 HTS,LGR2 inh,LMP1 NFkB inh,TRPM1 prom inh,TWEAK Fn14 block,TROY signal inh
Cc1ccc(NC(=O)c2cccc(Oc3ccc([N+](=O)[O-])cc3)c2)c(C(=O)O)c1,x,n,n,n,n,n
COc1ccc(C2=Nn3c(nnc3-c3ccc(OC)cc3)SC2)cc1,x,x,n,n,n,n
O=C(Nc1ccc2c(c1)oc1ccccc12)c1cccnc1,105.8,x,n,n,n,n
Cc1ccc(N/C(N)=N/c2nc(C)cc(N3CCCCC3)n2)c(C)c1,n,67,n,n,n,61
O=C(c1cc2cc3ccc(Cl)cc3nc2o1)N1CCCCCC1,101.9,x,n,n,n,n
Cc1csc(Nc2nc(N)c(C(=O)Nc3ccccc3)o2)n1,93,n,n,n,n,n
CC1CCC(C(C)C)C(OC(=O)COC(=O)c2cccn2C)C1 (stereo unspecified),n,x,n,n,n,n
CCOP(=O)(OCC)C(NC(=O)C(F)(F)F)c1ccccc1 (stereo unspecified),n,n,n,n,n,63
CCOC(=O)c1ccc(Nc2ncnc3ccc(C)cc23)cc1,n,n,n,n,n,n
C[C@@H]1CCCCO[C@H](CN(C)S(C)(=O)=O)[C@@H](C)CN([C@@H](C)CO)C(=O)c2cc(NC(=O)Nc3ccc4c(c3)OCO4)ccc2O1,x,n,x,x,x,x
CN(C)CCCn1c(=O)n(CCc2ccccc2)c(=O)c2c3c(sc21)CCCCC3,x,x,n,n,n,n
O=C(C[C@@H]1CC[C@H](NC(=O)CCN2CCCCC2)[C@H](CO)O1)Nc1ccc(-c2ccccc2)cc1,x,n,x,x,x,x
Cc1noc(C)c1S(=O)(=O)N(C)C[C@@H]1Oc2c(NC(=O)c3nc4ccccc4s3)cccc2C(=O)N([C@@H](C)CO)C[C@@H]1C,x,n,x,x,x,x
C#CC(=O)N(c1ccc(OC)c(OC)c1)C(C(=O)NC1CCCC1)c1cccs1 (stereo unspecified),n,101,n,96,61,n
CC1CCC(C(C)C)C(OC(=O)COC(=O)c2ccc(N)cc2)C1 (stereo unspecified),n,n,n,n,n,n
CC(=O)c1c(C)[nH]c(C(=O)Nc2cccc(C)n2)c1C,n,n,n,n,52.7,n
Cc1cc(C(=O)COC(=O)c2ccc[nH]c2=O)c(C)n1-c1ccccc1F,n,n,n,n,59,n
CCOC(=O)c1nn(-c2cc(C(=O)OC)cc(C(=O)OC)c2)cc1O,n,n,n,n,n,n
CO[C@H]1CN(C)C(=O)c2cc(NC(=O)C3CCC3)ccc2OC[C@@H](C)N(Cc2nccs2)C[C@H]1C,x,n,x,x,x,x
Cc1ccc(NC(=O)Cc2c(C(=O)O)n(C)c3ccccc23)cc1F,n,n,n,n,n,n
CC(=O)N1[C@H](CO)[C@@H]2c3ccccc3N(C(=O)c3ccc(F)cc3)C[C@@H]21,x,n,x,x,x,x
Cc1cc(=O)[nH]c(N=N/C(=N/Nc2ccccc2C)c2ccccc2)n1,n,x,50.5,n,n,n
CN(CCO)c1cc(Sc2nc3ccccc3s2)c2nonc2c1[N+](=O)[O-],n,n,n,91.5,n,n
O=C(NC1CCCCC1)c1ccc(-c2cccc([N+](=O)[O-])c2)o1,115.7,n,n,n,n,n
CCNc1nc(NCC)nc(N(C#N)C(C)C)n1,n,n,n,n,76,n
C[C@H](CO)N1C[C@H](C)[C@H](CN(C)C)Oc2ncc(-c3ccc(F)cc3)cc2C1=O,x,n,x,x,x,x
O=S(=O)(Nc1nc2ccccc2nc1Cl)c1ccccc1C(F)(F)F,n,n,n,n,50,n

# From PubChem
